This is a sample that favours compounds with a hit; in the whole collection about 5.1% have one here.
S1P4 antagonist: human S1P4 receptor antagonism | O95977 | S1P4-expressing cells, antagonist mode, reporter read-out | inhibition, % at 4.98 µM | hit rate 0.26% among 220,000 | AID 1510; in the data active = inhibition above about 29%;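 also: 0% = wells stimulated with agonist and 100% = vehicle wells without agonist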
Target sequence (O95977 whole entry, looked up): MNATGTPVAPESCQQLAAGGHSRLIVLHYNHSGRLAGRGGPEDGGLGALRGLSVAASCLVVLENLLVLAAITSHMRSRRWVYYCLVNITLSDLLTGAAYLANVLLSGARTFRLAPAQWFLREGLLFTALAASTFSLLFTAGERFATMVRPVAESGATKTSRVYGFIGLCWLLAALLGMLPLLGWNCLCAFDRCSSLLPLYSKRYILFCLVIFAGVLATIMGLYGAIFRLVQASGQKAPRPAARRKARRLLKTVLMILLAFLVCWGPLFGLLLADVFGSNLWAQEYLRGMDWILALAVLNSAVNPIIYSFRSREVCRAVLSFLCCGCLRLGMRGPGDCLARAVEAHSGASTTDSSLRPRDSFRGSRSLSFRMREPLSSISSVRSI
Cl transport mod: KCC2 (human) Cl- transport modulation; Q9H2X9; KCC2 cells, thallium flux FluoZin-2 fluorescence; B-score of Tl+ flux slope (higher = more flux/activation; lower = inhibition) at 10 µM; hit rate 2.2% among 190,000; AID 1456;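 active = thallium flux slope and its plate-corrected score both differing from the plate sample mean at a set confidence after two filtering rounds, in either direction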;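 also: slope of fluorescence scaled to starting intensity during 10 to 20 s after thallium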
S1P4 agonist: agonists of human S1P4 receptor | hit rate 0.35% among 220,000 | AID 1509 | activation, % at 4.98 µM | S1P4-expressing cell line, agonist reporter assay | O95977; in the data active = activation above about 11%;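 also: 0% = DMSO vehicle and 100% = reference agonist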
S1P3 antag: antagonists of human S1P3 receptor; Q99500; CHO S1P3 NFAT-BLA reporter, FRET fluorescence, antagonist mode; inhibition, % at 4.98 µM; hit rate 0.27% among 170,000; AID 485;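 active = inhibition above the plate cutoff, the mean inhibition of test wells on that plate plus 3 SD, cut at about 28% in these data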;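 also: cells challenged with S1P at its EC80 of 0.8 µM; blue over green emission ratio from cleaved BLA substrate after 4 h stimulation; 0% = S1P-stimulated wells and 100% = unstimulated DMSO-only wells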
RAM network inh: inhibitors of the yeast RAM network; S. cerevisiae dse1pr::URA3 reporter, 5-FOA growth OD615, 2 d; analog-sensitive cbk1-as2 kinase mutant strain; inhibition, % at 50 µM; hit rate 1.8% among 190,000; AID 868;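 active = inhibition above a set limit, 3 SD over mean compound inhibition, cut at about 8.4% in these data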;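 also: 0% = DMSO-only wells with no growth and 100% = 10 µM 1-NA-PP1 full growth; inhibition rescues growth on 5-FOA so higher OD means more RAM inhibition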
ROMK mod: modulates human ROMK potassium channel activity. P48048. Tet-inducible ROMK, thallium flux fluorescence; actives lie on both sides. B-score at 10 µM. hit rate 2% among 130,000. AID 1918;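 active = signal ratio slope over the read window, or its plate-corrected B-score, at least 3 SD from the plate mean, either direction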;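 also: B-score of the F/F0 ratio slope over 7 to 12 s after thallium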
ROMK retest: retested hit modulating human ROMK potassium channel; ROMK thallium flux, fluorescence ratio; hits give low values; normalized thallium flux (F/F0 slope) at 10 µM; AID 1917; hit rate 54% among 3,000; shares compounds with ROMK mod;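 active = Flux at 10 µM at least 3 SD below or above vehicle control mean in one or both replicates; inconclusive = no clear call, values can overlap the other calls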
* marks the source's active call; other numbers are inactive results; ? = inconclusive; · = not tested or not shown.

SMILES	S1P4 antagonist	Cl transport mod	S1P4 agonist	S1P3 antag	RAM network inh	ROMK mod	ROMK retest
CCOC(=O)c1c(N/N=C/c2cccnc2)n[nH]c1C	2	-0.11	0	8	·	·	·
CC(=O)Oc1ccc(-c2cccc(C(=O)OCC(=O)Nc3ccccc3Oc3ccccc3)c2)cc1	1	1	-1	1	6	·	·
COc1ccc(CNC(=O)c2csc(Cc3ccccc3)n2)cc1	-3	·	-2	·	1	·	0.074
C=CCOC(=O)C1=C(C)NC(=O)NC1c1cn(-c2ccccc2)nc1-c1cccs1 (stereo not given)	4	-0.083	-1	4	1	-3*	0.061*
CCOC(=O)Cc1cnc(NC(=O)Cn2nnc(-c3ccc(OCC)cc3)n2)s1	-20	-2	1	-17	3	·	·
O=C(CCN1C(=O)/C(=C\c2cccs2)SC1=S)NC1=NCCS1	1	-0.41	1	-1	4	·	·
CCC(Sc1nc2c(c(=O)n1CC)SC(C)C2)C(=O)OC (stereo not given)	-11	·	0	·	2	·	·
CCN1CCN(C(=O)c2cn(CCOC)c(=O)c3c2c2ccccc2n3C)CC1	-15	-0.64	0	25	0	0.00056	·
COc1ccccc1-n1cnc2cc(NCc3ccco3)ccc21	17	-1.3	2	-11	4	7.9*	0.088
COC(=O)C1C(c2ccccc2)C(C(=O)O)C1c1ccccc1 (stereo not given)	-11	0.025	0	-17	1	2	0.075
O=C1c2ccccc2C(=O)N1CCCCN(C(=O)c1ccco1)c1ccc(Cl)cc1	-2	·	2	-25	8	-3.4*	0.049*
CCOC(=O)N1CCC(n2c(SCC(=O)Nc3ccccc3OC)nc3ccccc3c2=O)CC1	-13	-1.6	2	·	7	-4.2*	0.065*
O=C(O)/C(=C\c1ccccc1OC(F)F)Sc1nnc(-c2ccc(F)cc2)o1	-8	-3.1	0	6	7	-3*	0.056*
OCCCCc1nccc2c1[nH]c1ccccc12	-1	·	0	-10	·	·	·
CC1=C(C(=O)N2CCOCC2)C(c2ccc(OC(F)F)cc2)NC(=S)N1c1ccccc1 (stereo not given)	-4	1.4	0	20	3	-0.0028	·
COc1cc(/C=C2\SC(c3ccccc3)=NC2=O)cc(Cl)c1O	1	-2.1	0	-21	0	3.2*	0.066*
CCOC(=O)N1CCC(n2c(SCC(=O)NCCC3=CCCCC3)nc3ccccc3c2=O)CC1	6	-0.5	1	·	5	-7*	?
c1ccc2c(-c3cc(C4CCNCC4)[nH]n3)cccc2c1	-2	0.046	0	-13	2	-4.4*	0.064*
CN=C(Nc1cccc(OC)c1)SC1CC(=O)N(c2ccc(C(=O)O)cc2)C1=O (stereo not given)	-4	0.11	0	3	5	0.65	·
COCCSc1ccccc1C(=O)Nc1ccc(Cl)cc1	15	-0.29	0	-9	1	0.029	·
Cc1ccc(C(C[N+](=O)[O-])n2nc(C)cc2C)cc1 (stereo not given)	-3	-1.7	-1	·	-1	-2.4	0.059*
O=C(Nc1ccccc1Cl)C1CCN(Cc2cnn(-c3ccccc3)c2-n2cccc2)CC1	-6	·	-2	·	0	-3.2*	0.054*
O=[N+]([O-])c1ccc2c(c1)nc1n2CCN(C2CCCCC2)C1	11	-0.039	1	9	1	-5.9*	0.053*
CCOc1ccccc1CNc1nc2nc3c(c(=O)n2[nH]1)CCC3	-15	·	-1	4	3	·	0.079
O=C(/C(=C/c1ccncc1)n1ccnc1)c1ccc(Cl)cc1Cl	1	-0.78	0	2	·	-7.9*	0.03*
CNC(=O)CN(C)S(=O)(=O)c1ccc(F)cc1	-9	·	-2	·	0	0.77	·
C/C(=C\c1ccccc1)C(=O)Nc1nccs1	-6	-0.37	1	-7	0	1.1*	?
COc1ccc(NC2=CC(=O)CC(c3ccccc3)C2)cc1 (stereo not given)	6	·	3	-12	4	·	·

Assay outcomes from PubChem.
